Measured values published in PubChem BioAssay (NCATS).
Inconclusive results are not listed. Entries that show only a call come without a potency. Active and inactive are the calls of the source. Unless noted, calls follow the shape of the dose curve; as a rule, active = well fitted curve in the direction sought with a large enough effect; inconclusive = small, poorly fitted or top-dose-only effect, or another doubt; inactive = no such curve, though single readings can be large; an effect the other way counts as inactive or inconclusive.

Legend:
[1] = NS1 protein of Zika virus - qHTS assay to identify small molecule inhibitors in human HEK 293 cells (AID 1347053); also: series mostly up to about 46 µM; nearly all actives have a fitted effect of over 55% in size
Outline: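 HEK 293 cells, seeded 20 h at 37 C, were pretreated with compound 1 h, then infected with ZIKV MR766 (MOI = 0.5) for 24 h. NS1 was read by TR-FRET with two anti-NS1 antibodies, normalized to uninfected and infected wells.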

[2] = qHTS for Inhibitors of the Functional Ribonucleoprotein Complex (vRNP) of Lassa (LASV) Arenavirus: LASV Primary Screen - GLuc reporter signal (AID 1347082; calls by dose curve; tested in HEK293 reporter line; also: series mostly up to about 57 µM; nearly all actives have a fitted effect of over 60% in size)
[3] = qHTS for Inhibitors of the Functional Ribonucleoprotein Complex (vRNP) of Lassa (LASV) Arenavirus: Viability assay - alamar blue signal for LASV Primary Screen (AID 1347083; calls by dose curve; tested in HEK293 reporter line; also: series mostly up to about 57 µM; nearly all actives have a fitted effect of over 80% in size)
[4] = qHTS for Inhibitors of the Functional Ribonucleoprotein Complex (vRNP) of Lymphocytic Choriomeningitis Arenaviruses (LCMV): Viability assay - alamar blue signal for LCMV Primary Screen (AID 1347085; calls by dose curve; tested in HEK293 reporter line; also: series mostly up to about 57 µM; nearly all actives have a fitted effect of over 80% in size)
[5] = biological target: Nucleoprotein (Lymphocytic choriomeningitis virus (strain Armstrong)) (UniProt P09992); experiment: qHTS for Inhibitors of the Functional Ribonucleoprotein Complex (vRNP) of Lymphocytic Choriomeningitis Arenaviruses (LCMV): LCMV Primary Screen - GLuc reporter signal (AID 1347086; calls by dose curve; also: series mostly up to about 57 µM; nearly all actives have a fitted effect of over 70% in size)
[6] = qHTS of pediatric cancer cell lines to identify multiple opportunities for drug repurposing: Primary screen for TC32 cells (AID 1347089); also: nearly all actives have a fitted effect of over 60% in size
Outline: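 A viability screen of TC32 cells was run over 48 h, with primary MIPE doses spanning 0.78 nM–46 µM and NPC doses 0.59 nM–46 µM. ATP luminescence (CellTiter-Glo) served as the read-out.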

[7] = qHTS of pediatric cancer cell lines to identify multiple opportunities for drug repurposing: Primary screen for DAOY cells (AID 1347090); also: series mostly up to about 46 µM; nearly all actives have a fitted effect of over 55% in size
Outline: (§1)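 Viability measured as metabolically active cells via CellTiter-Glo luminescence following 48 hours of compound exposure, 11-point dilutions in confirmatory testing. 500-1,000 cells/well plated 5 hours before dosing; controls were DMSO and 2.3 µM bortezomib.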

[8] = qHTS of pediatric cancer cell lines to identify multiple opportunities for drug repurposing: Primary screen for SJ-GBM2 cells (AID 1347091)
Outline: as §1

[9] = qHTS of pediatric cancer cell lines to identify multiple opportunities for drug repurposing: Primary screen for A673 cells (AID 1347092); also: nearly all actives have a fitted effect of over 45% in size
Outline: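 Titration-based qHTS on A673 cells: MIPE compounds spanned 11 points (0.78 nM to 46 µM final), NPC compounds 8 points (0.59 nM to 46 µM final). Viability after 48 h was measured by ATP luminescence.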

[10] = qHTS of pediatric cancer cell lines to identify multiple opportunities for drug repurposing: Primary screen for SK-N-MC cells (AID 1347093); also: series mostly up to about 46 µM
Outline: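 Metabolically active cells were quantified by ATP-dependent luminescence (CellTiter-Glo, 15 min at room temperature) following 48 h treatment. Cells had been plated at 500-1,000 per well and settled for 5 h beforehand.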

[11] = qHTS of pediatric cancer cell lines to identify multiple opportunities for drug repurposing: Primary screen for BT-37 cells (AID 1347094); also: potency is read from the fitted curve at half-maximal effect
Outline: (§2)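 Following a 5-hour attachment period, cells at 500-1,000/well received compounds and were cultured for 48 hours. CellTiter-Glo was added and luminescence read to estimate viable, metabolically active cells.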

[12] = qHTS of pediatric cancer cell lines to identify multiple opportunities for drug repurposing: Primary screen for U-2 OS cells (AID 1347096); also: nearly all actives have a fitted effect of over 50% in size
Outline: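 Viability after 48 h compound treatment at 37C, 500-1,000 cells/well, read as ATP luminescence with CellTiter-Glo. Primary screens used 11-point (MIPE, 0.78 nM-46 µM) or 8-point (NPC, 0.59 nM-46 µM) final concentrations; follow-up screens used 11-point dilutions.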

[13] = qHTS of pediatric cancer cell lines to identify multiple opportunities for drug repurposing: Primary screen for Saos-2 cells (AID 1347097); also: nearly all actives have a fitted effect of over 40% in size
Outline: as §2

[14] = qHTS of pediatric cancer cell lines to identify multiple opportunities for drug repurposing: Primary screen for NB-EBc1 cells (AID 1347095)
Outline: as §2

Sequence of Nucleoprotein (Lymphocytic choriomeningitis virus (strain Armstrong)) (P09992 whole entry, looked up): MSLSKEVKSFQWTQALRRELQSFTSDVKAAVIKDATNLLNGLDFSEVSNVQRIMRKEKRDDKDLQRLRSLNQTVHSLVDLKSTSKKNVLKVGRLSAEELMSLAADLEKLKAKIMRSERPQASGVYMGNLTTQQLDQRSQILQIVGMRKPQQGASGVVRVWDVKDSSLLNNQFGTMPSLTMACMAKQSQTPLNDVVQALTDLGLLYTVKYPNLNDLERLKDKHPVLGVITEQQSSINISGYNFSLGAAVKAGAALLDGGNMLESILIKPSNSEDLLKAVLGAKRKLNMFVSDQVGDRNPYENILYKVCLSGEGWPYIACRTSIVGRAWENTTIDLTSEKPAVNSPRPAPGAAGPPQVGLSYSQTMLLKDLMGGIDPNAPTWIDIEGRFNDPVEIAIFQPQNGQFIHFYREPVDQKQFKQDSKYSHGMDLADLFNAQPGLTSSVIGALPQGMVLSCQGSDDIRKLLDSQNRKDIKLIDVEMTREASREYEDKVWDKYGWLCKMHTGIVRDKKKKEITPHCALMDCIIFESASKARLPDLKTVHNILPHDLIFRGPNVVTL

SMILES	Potency [1]	Potency [2]	Potency [3]	Potency [4]	Potency [5]	Potency [6]	Potency [7]	Potency [8]	Potency [9]	Potency [10]	Potency [11]	Potency [12]	Potency [13]	Potency [14]
CC(C)(O)C(Cl)(Cl)Cl	inactive	inactive	inactive	inactive	inactive	inactive	inactive	inactive	inactive	inactive	inactive	inactive	inactive	
C[C@]12CC[C@H](O)CC1=CC[C@@H]1[C@@H]2CC[C@]2(C)C(=O)CC[C@@H]12	inactive	inactive	inactive	inactive	inactive	inactive	inactive	inactive	inactive	inactive	inactive	inactive	inactive	
O=C(CBr)Nc1ccc(Cl)cc1C(=O)c1ccccc1F	inactive	inactive	inactive	inactive	inactive	inactive	inactive	inactive	inactive	inactive	inactive	inactive	inactive	inactive
c1cc2c(c(N3CCNCC3)c1)OCCO2	inactive	inactive	inactive	inactive	inactive	inactive	inactive	inactive	inactive	inactive	inactive	inactive	inactive	inactive
CCNc1nc(Cl)nc(NCC)n1	inactive	inactive	inactive	inactive	inactive	inactive	inactive	inactive		inactive	inactive	inactive		inactive
COP(=O)(OC)OC=C(Cl)Cl	inactive	inactive	inactive	inactive	inactive	inactive	inactive	inactive		inactive	inactive	inactive	inactive	inactive
C=CCN1CC[C@]23CCCC[C@H]2[C@H]1Cc1ccc(O)cc13	inactive	inactive	inactive	inactive	inactive	inactive		inactive	inactive	inactive	inactive	inactive		inactive
COc1ccc2[nH]cc(CCN(C(C)C)C(C)C)c2c1	inactive	inactive	inactive	inactive	inactive	inactive	inactive	inactive		inactive	inactive	inactive	inactive	inactive
CC1N=C(N)OC1c1ccccc1 (configuration not stated)	inactive	inactive	inactive	inactive	inactive	inactive	inactive	inactive		inactive	inactive	inactive	inactive	inactive
CCOP(=S)(OCC)O/N=C(\C#N)c1ccccc1	inactive	inactive	inactive	inactive	inactive	inactive	inactive	inactive		inactive	inactive	inactive	inactive	inactive
CCOC(=O)C(c1c(O)c2ccccc2oc1=O)c1c(O)c2ccccc2oc1=O	inactive	inactive	inactive	inactive	inactive	inactive	inactive	inactive	inactive		inactive	inactive	inactive	
CCCC[N+]1(C)[C@@H]2CC(OC(=O)[C@H](CO)c3ccccc3)C[C@H]1[C@@H]1O[C@@H]12 (some centres not stated)	inactive	inactive	inactive	inactive	inactive	inactive	inactive	inactive		inactive	inactive	inactive	inactive	inactive
CC(C)NCC(O)c1ccc(N)c(C#N)c1 (configuration not stated)	inactive	inactive	inactive	inactive	inactive	inactive	inactive	inactive		inactive	inactive	inactive	inactive	
CCN(CC)CCOC(=O)C(C)(c1ccccc1)c1ccccc1	inactive	inactive	inactive	inactive	inactive	inactive	inactive	inactive		inactive	inactive	inactive	inactive	inactive
COP(=O)(OC)C(O)C(Cl)(Cl)Cl (configuration not stated)	inactive	inactive	inactive	inactive	inactive	inactive		inactive	inactive	inactive	inactive	inactive	inactive	inactive
COc1cc(CC(C)N)cc2c1OCO2 (configuration not stated)	inactive	inactive	inactive	inactive	inactive	inactive	inactive	inactive		inactive	inactive	inactive	inactive	inactive
C[C@]12C=CC(=O)C=C1CC[C@@H]1[C@@H]2CC[C@@]2(C)[C@H]1CC[C@]2(C)O	inactive	inactive	inactive	inactive	inactive	inactive	inactive				inactive	inactive		
C[C@H]1CNCCc2ccc(Cl)cc21	inactive	inactive	inactive	inactive	inactive	inactive	inactive	inactive		inactive	inactive	inactive	inactive	inactive
CC(CC(C(N)=O)(c1ccccc1)c1ccccc1)N(C)C (configuration not stated)	inactive	inactive	inactive	inactive	inactive	inactive	inactive	inactive		inactive	inactive	inactive	inactive	inactive

SMILES	Potency [1]	Potency [2]	Potency [3]	Potency [4]	Potency [5]	Potency [6]	Potency [7]	Potency [8]	Potency [9]	Potency [10]	Potency [11]	Potency [12]	Potency [13]	Potency [14]
C[C@@H]1CN(C2CCC(C#N)(c3ccc(F)cc3)CC2)CC[C@]1(C(=O)O)c1ccccc1 (some centres not stated)	inactive	inactive	inactive	inactive	inactive	inactive	inactive	inactive		inactive	inactive	inactive	inactive	inactive
ClC1=C(Cl)C2(Cl)C(CBr)CC1(Cl)C2(Cl)Cl (configuration not stated)	inactive	inactive	inactive	inactive	inactive	inactive	inactive	inactive		inactive	inactive	inactive	inactive	inactive
Oc1c(Br)cc(Br)cc1Br	inactive	inactive	inactive	inactive	inactive	inactive	inactive	inactive		inactive	inactive	inactive	inactive	
O=C1NCN(c2ccccc2)C12CCN(CCCOc1ccc(F)cc1)CC2	inactive	inactive	inactive	inactive	inactive	inactive	inactive			inactive	17.4 µM (active)	inactive		inactive
CN1C2CCC(C)(C)C1CC(OC(=O)C(O)(c1cccs1)c1cccs1)C2 (configuration not stated)	inactive	inactive	inactive	inactive	inactive	inactive	inactive		inactive	inactive	inactive	inactive	inactive	
CC(=O)OC1(c2ccccc2)CCN(CCc2ccccc2)CC1	inactive	inactive	inactive	inactive	inactive	inactive	inactive					inactive		
O=C(O)CCCCCCNC1c2ccccc2CCc2ccccc21	inactive	inactive	inactive	inactive	inactive	inactive		inactive	inactive	inactive	inactive	inactive		inactive
CCN1CCCC1CNC(=O)C(O)(c1ccccc1)c1ccccc1 (configuration not stated)	inactive	inactive	inactive	inactive	inactive	inactive	inactive	inactive		inactive	inactive	inactive	inactive	inactive
NC(=O)OCCCc1ccccc1	inactive	inactive	inactive	inactive	inactive	inactive	inactive	inactive		inactive	inactive	inactive	inactive	
COc1cc(N)c(Cl)cc1C(=O)NC1CN2CCC1CC2 (configuration not stated)	inactive	inactive	inactive	inactive	inactive	inactive	inactive	inactive		inactive	inactive	inactive	inactive	
CC(C)=CCN1CC[C@@]2(C)c3cc(O)ccc3C[C@@H]1[C@@H]2C	inactive	inactive	inactive	inactive	inactive	inactive	inactive					inactive		inactive
CCN(CC)C(C)C(=O)c1ccccc1 (configuration not stated)	inactive	inactive	inactive	inactive	inactive	inactive	inactive	inactive		inactive	inactive	inactive	inactive	inactive
O=c1n(Cl)c(=O)n(Cl)c(=O)n1Cl	inactive	inactive	inactive	inactive	inactive	inactive	inactive	inactive		inactive	inactive	inactive	inactive	inactive
CC1COC2(c3ccccc3Cl)c3cc(Cl)ccc3NC(=O)CN12 (configuration not stated)	inactive	inactive	inactive	inactive	inactive	inactive	inactive		inactive	inactive	inactive	inactive	inactive	inactive
Nc1ccc(N)cc1	inactive	inactive	inactive	inactive	inactive	inactive	inactive	inactive			inactive	inactive		
CC1Sc2c(C(=O)O)c(=O)c3cc(F)c(N4CCNCC4)cc3n21 (configuration not stated)	inactive	inactive	inactive	inactive	inactive	inactive	inactive	inactive			inactive	inactive	inactive	inactive
COc1cc(C[C@@H](C)N)c(OC)cc1Br	inactive	inactive	inactive	inactive	inactive	inactive	inactive	inactive		inactive	inactive	inactive	inactive	
Clc1ccc(C(OCCN2CCCCC2)c2ccccc2)cc1 (configuration not stated)	inactive	inactive	inactive	inactive	inactive	inactive	inactive					inactive	inactive	
CCc1cc(OC)c(C[C@H](C)N)cc1OC	inactive	inactive	inactive	inactive	inactive	inactive	inactive	inactive			inactive	inactive	inactive	inactive
